Measured values: PubChem BioAssay AID1159580 (chemical genetic matrix, 2015)
Values joined by “and” are separate entries in the source; they are usually repeats but may differ in a detail not shown here. Identical values can stand only once. In all, about 5,500 compounds went through this assay and about 2,000 (36%) were called active. Roughly 18% stayed inconclusive and do not appear here. No stated cut-off is given here; in the data, active means normalized growth mostly below about 0.91 (no sharp cut-off); inconclusive means no clear call, values can overlap the other calls; inactive means mostly above about 0.92. The list shows a part of the results.

Experiment: chemical genetic growth profiling, strain panel (AID 1159580);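 further: tested at 20 µM; growth read once vehicle control cultures reached saturation at 30 °C; 1 = growth at the plate median or of vehicle wells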
Conditions: S. cerevisiae deletion strains, growth OD

Measured: normalized growth

COc1cc2c(cc1OC)[C@@]13CCN4CC5=CCOC6CC(=O)N2C1[C@H]6[C@H]5C[C@H]43 (stereo partly drawn)
inactive: locus YAL013W, strain DEP1, stronger effect = lower value 1.02 | locus YAL021C, strain ccr4, stronger effect = lower value 0.983 | locus YAL026C, strain drs2, stronger effect = lower value 0.998 | locus YAL030W, strain snc1, stronger effect = lower value 1 | locus YBL061C, strain skt5, stronger effect = lower value 0.994 | locus YBR009C, strain hhf1, stronger effect = lower value 0.994 | locus YBR021W, strain FUR4, stronger effect = lower value 0.985 | locus YBR023C, strain chs3, stronger effect = lower value 0.989 | locus YBR171W, strain sec66, stronger effect = lower value 0.99 | locus YBR229C, strain ROT2, stronger effect = lower value 1.01 | locus YBR231C, strain swc5, stronger effect = lower value 0.979 | locus YBR279W, strain paf1, stronger effect = lower value 0.993 | locus YCL011C, strain gbp2, stronger effect = lower value 0.988 | locus YCL016C, strain dcc1, stronger effect = lower value 0.986 | locus YCL029C, strain bik1, stronger effect = lower value 1.01 | locus YCL061C, strain MRC1, stronger effect = lower value 0.988 | locus YCL069W, strain vba3, stronger effect = lower value 0.995 | locus YCR088W, strain abp1, stronger effect = lower value 0.994 | locus YDL005C, strain med2, stronger effect = lower value 0.988 | locus YDL035C, strain GPR1, stronger effect = lower value 1.03 | locus YDL040C, strain nat1, stronger effect = lower value 0.983 | locus YDL074C, strain BRE1, stronger effect = lower value 1.03 | locus YDL101C, strain DUN1, stronger effect = lower value 1.02 | locus YDL185W, strain tfp1, stronger effect = lower value 1 | locus YDL192W, strain arf1, stronger effect = lower value 1.01 | locus YDR001C, strain nth1, stronger effect = lower value 0.997 | locus YDR069C, strain doa4, stronger effect = lower value 1 | locus YDR101C, strain arx1, stronger effect = lower value 0.997 | locus YDR137W, strain rgp1, stronger effect = lower value 1 | locus YDR150W, strain NUM1, stronger effect = lower value 1.02 | locus YDR159W, strain sac3, stronger effect = lower value 0.977 | locus YDR162C, strain NBP2, stronger effect = lower value 1.02 | locus YDR195W, strain ref2 0.927 | locus YDR297W, strain sur2, stronger effect = lower value 0.996 | locus YDR318W, strain mcm21, stronger effect = lower value 1.02 | locus YDR334W, strain swr1, stronger effect = lower value 0.986 | locus YDR335W, strain msn5, stronger effect = lower value 0.996 | locus YDR388W, stronger effect = lower value 0.994 | locus YDR392W, strain spt3, stronger effect = lower value 0.999 | locus YDR502C, strain sam2, stronger effect = lower value 1.03 | locus YEL003W, strain gim4, stronger effect = lower value 0.997 | locus YEL037C, strain rad23, stronger effect = lower value 0.989 | locus YEL061C, strain CIN8 (second series), stronger effect = lower value 0.986 | locus YEL061C, strain CIN8, stronger effect = lower value 1.01 | locus YER015W, strain faa2, stronger effect = lower value 0.989 | locus YER016W, strain bim1, stronger effect = lower value 0.989 | locus YER110C, stronger effect = lower value 0.997 | locus YER111C, strain swi4, stronger effect = lower value 0.971 | locus YER155C, strain BEM2 (second series), stronger effect = lower value 0.993 | locus YER155C, strain BEM2, stronger effect = lower value 1.01 | locus YER167W, strain BCK2, stronger effect = lower value 1 | locus YFR010W, strain ubp6, stronger effect = lower value 0.999 | locus YGL078C, strain dbp3, stronger effect = lower value 1.01 | locus YGL086W, strain mad1, stronger effect = lower value 1 | locus YGL167C, strain pmr1, stronger effect = lower value 0.988 | locus YGL173C, strain kem1, stronger effect = lower value 0.982 | locus YGL227W, strain vid30, stronger effect = lower value 0.984 | locus YGL240W, strain doc1, stronger effect = lower value 0.979 | locus YGL248W, strain PDE1, stronger effect = lower value 1.01 | locus YGL253W, strain hxk2, stronger effect = lower value 0.988 | locus YGR078C, strain PAC10, stronger effect = lower value 1.02 | locus YGR135W, strain pre9, stronger effect = lower value 1.01 | locus YGR229C, strain SMI1, stronger effect = lower value 1.04 | locus YGR252W, strain gcn5, stronger effect = lower value 0.994 | locus YHR013C, strain ard1, stronger effect = lower value 0.964 | locus YHR027C, strain rpn1, stronger effect = lower value 0.987 | locus YHR030C, strain SLT2, stronger effect = lower value 1.02 and 1.01 | locus YHR079C, strain IRE1 (second series), stronger effect = lower value 0.996 | locus YHR079C, strain IRE1, stronger effect = lower value 1.09 | locus YHR094C, strain hxt1, stronger effect = lower value 0.977 | locus YHR129C, strain ARP1, stronger effect = lower value 1.02 | locus YHR142W, strain chs7, stronger effect = lower value 0.99 | locus YHR200W, strain rpn10, stronger effect = lower value 0.99 | locus YIL066C, strain RNR3, stronger effect = lower value 1.02 | locus YIL073C, strain SPO22, stronger effect = lower value 1.02 | locus YIL125W, strain kgd1, stronger effect = lower value 1 | locus YIR030C, strain dcg1, stronger effect = lower value 0.996 | locus YJL092W, strain hpr5, stronger effect = lower value 0.984 | locus YJL095W, strain BCK1 (second series), stronger effect = lower value 0.984 | locus YJL095W, strain BCK1, stronger effect = lower value 1.02 and 0.999 | locus YJL115W, strain asf1, stronger effect = lower value 0.993 | locus YJL129C, strain trk1, stronger effect = lower value 0.99 | locus YJL134W, strain LCB3, stronger effect = lower value 1.01 | locus YJL154C, strain vps35, stronger effect = lower value 0.986 | locus YJL164C, strain tpk1, stronger effect = lower value 1.01 | locus YJL166W, strain qcr8, stronger effect = lower value 0.996 | locus YJL168C, strain set2, stronger effect = lower value 1 | locus YJL187C, strain SWE1 (second series), stronger effect = lower value 1.02 | locus YJL187C, strain SWE1, stronger effect = lower value 0.996 | locus YJR043C, strain POL32, stronger effect = lower value 1.04 | locus YJR066W, strain TOR1, stronger effect = lower value 0.973 | locus YJR075W, strain HOC1, stronger effect = lower value 1.02 | locus YKL009W, strain mrt4, stronger effect = lower value 1.04 | locus YKL068W, stronger effect = lower value 0.995 | locus YKL085W, strain MDH1 (second series), stronger effect = lower value 1 | locus YKL085W, strain MDH1, stronger effect = lower value 1 | locus YKL160W, strain elf1, stronger effect = lower value 0.98 | locus YKR001C, strain vps1, stronger effect = lower value 1.01 | locus YKR026C, strain gcn3, stronger effect = lower value 0.991 | locus YKR091W, strain srl3, stronger effect = lower value 0.994 | locus YLL001W, strain dnm1, stronger effect = lower value 0.989 | locus YLL026W, stronger effect = lower value 0.99 | locus YLL041C, strain sdh2, stronger effect = lower value 0.995 | locus YLR027C, strain aat2, stronger effect = lower value 0.996 | locus YLR039C, strain RIC1, stronger effect = lower value 1.04 | locus YLR058C, strain SHM2, stronger effect = lower value 1.02 | locus YLR102C, strain apc9, stronger effect = lower value 0.997 | locus YLR113W, strain HOG1, stronger effect = lower value 0.991 | locus YLR221C, strain rsa3, stronger effect = lower value 0.997 | locus YLR258W, strain gsy2, stronger effect = lower value 0.99 | locus YLR262C, strain YPT6 (second series), stronger effect = lower value 0.988 | locus YLR262C, strain YPT6, stronger effect = lower value 1.05 | locus YLR268W, strain sec22, stronger effect = lower value 1 | locus YLR320W, strain mms22, stronger effect = lower value 0.982 | locus YLR330W, strain CHS5, stronger effect = lower value 1.01 | locus YLR342W, strain FKS1 (second series), stronger effect = lower value 1.02 | locus YLR342W, strain FKS1, stronger effect = lower value 0.989 | locus YLR357W, strain rsc2, stronger effect = lower value 0.983 | locus YLR370C, strain arc18, stronger effect = lower value 0.991 | locus YLR371W, strain rom2, stronger effect = lower value 0.993 | locus YLR384C, strain iki3, stronger effect = lower value 0.995 | locus YLR418C, strain cdc73, stronger effect = lower value 1.01 | locus YML016C, strain PPZ1, stronger effect = lower value 1.01 | locus YML032C, strain rad52, stronger effect = lower value 1.01 | locus YML120C, strain ndi1, stronger effect = lower value 0.981 | locus YML124C, strain tub3, stronger effect = lower value 1 | locus YMR058W, strain fet3, stronger effect = lower value 0.986 | locus YMR078C, strain ctf18, stronger effect = lower value 1 | locus YMR125W, strain sto1, stronger effect = lower value 0.992 | locus YMR129W, stronger effect = lower value 0.997 | locus YMR205C, strain PFK2, stronger effect = lower value 0.973 | locus YMR223W, strain ubp8, stronger effect = lower value 1 | locus YMR231W, strain pep5, stronger effect = lower value 0.995 | locus YMR307W, strain GAS1, stronger effect = lower value 1.05 | locus YNL067W, strain RPL9B, stronger effect = lower value 1.01 | locus YNL071W, strain lat1, stronger effect = lower value 0.997 | locus YNL128W, strain TEP1, stronger effect = lower value 1.03 | locus YNL153C, strain GIM3, stronger effect = lower value 1.02 | locus YNL183C, strain NPR1, stronger effect = lower value 0.968 | locus YNL209W, strain ssb2, stronger effect = lower value 1 | locus YNL233W, strain BNI4, stronger effect = lower value 1.01 | locus YNL248C, strain rpa49, stronger effect = lower value 0.992 | locus YNL250W, strain rad50, stronger effect = lower value 1 | locus YNL271C, strain bni1, stronger effect = lower value 1.01 | locus YNL298W, strain CLA4, stronger effect = lower value 1.01 | locus YNL307C, strain MCK1, stronger effect = lower value 0.996 | locus YNL322C, strain KRE1 (second series), stronger effect = lower value 0.982 | locus YNL322C, strain KRE1, stronger effect = lower value 1.01 | locus YNR049C, strain mso1, stronger effect = lower value 0.989 | locus YNR052C, strain pop2, stronger effect = lower value 0.995 | locus YOL012C, strain htz1 1.21 | locus YOL147C, strain pex11, stronger effect = lower value 0.993 | locus YOR001W, strain rrp6, stronger effect = lower value 0.994 | locus YOR061W, strain CKA2, stronger effect = lower value 1.01 | locus YOR069W, strain VPS5, stronger effect = lower value 1.02 | locus YOR070C, strain gyp1, stronger effect = lower value 0.998 | locus YOR080W, strain dia2, stronger effect = lower value 0.986 | locus YOR083W, strain WHI5, stronger effect = lower value 0.993 | locus YOR106W, strain vam3, stronger effect = lower value 0.997 | locus YOR136W, strain idh2, stronger effect = lower value 0.991 | locus YOR144C, strain elg1, stronger effect = lower value 0.997 | locus YOR184W, strain ser1, stronger effect = lower value 1.02 | locus YOR231W, strain MKK1, stronger effect = lower value 1 | locus YOR265W, strain rbl2, stronger effect = lower value 0.991 | locus YOR270C, strain vph1, stronger effect = lower value 1 | locus YOR290C, strain snf2, stronger effect = lower value 0.99 | locus YOR316C, strain cot1, stronger effect = lower value 0.995 | locus YPL051W, strain arl3, stronger effect = lower value 0.997 | locus YPL055C, strain LGE1, stronger effect = lower value 1.03 | locus YPL078C, strain atp4, stronger effect = lower value 0.988 | locus YPL106C, strain sse1, stronger effect = lower value 0.971 | locus YPL240C, strain hsp82, stronger effect = lower value 0.988 | locus YPL256C, strain CLN2, stronger effect = lower value 0.979 | locus YPR119W, strain clb2, stronger effect = lower value 1 | locus YPR141C, strain kar3, stronger effect = lower value 0.998 | locus YPR163C, strain tif3, stronger effect = lower value 1.01 | locus YPR167C, strain met16, stronger effect = lower value 1.01 | strain wtn01, stronger effect = lower value 1
